Compounds without any hit were thinned out: in the full panel of roughly 83,000, 20% have a hit.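 Each cell line was grown in a 96-well plate and treated with one concentration of compound for 48 hours. Values below 10 were considered active.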 Values without a mark were called inactive. Calls of active or inactive are those of the source.

In PubChem BioAssay (NCI) one finds growth data, which are given here for 38 compounds.

For this test, the system named is SK-MEL-5 melanoma. Description: NCI-60 one-dose screen, 48 h (100 = growth as untreated, 0 = no growth, -100 = all killed). Conditions: 10 µM unless noted.
Take `Clc1ccc([I+]c2ccc(Cl)cc2Cl)c(Cl)c1`: the growth is 104%. The value for `Cc1ccc(C2=NN(c3ccc(S(N)(=O)=O)cc3)C(c3cn(-c4ccccc4)nc3-c3ccccc3)C2)cc1` (stereo not drawn) was 100%; that for `N#CC1=C(N)OC2=C(C(=O)CCC2)C1c1ccco1` (stereo not drawn) was 101%. `COC1=CC(c2ccc[nH]2)=N/C1=C\c1[nH]c(C)c(C(=O)CCCCC(=O)Oc2ccc3c(c2)CCC2C3CC[C@]3(C)[C@@H](O)CC[C@@H]23)c1C` (stereo partly drawn): the growth was 47.8%. The value for `COc1ccc(NC(=O)CSc2nc3ccccc3c(=O)n2Cc2cc(OC)c(OC)c(OC)c2)cc1` was 87.5%. As for `Nc1c(C(=O)Nc2c(Cl)cccc2Cl)sc2nc3c(cc12)CCCCC3`, the growth was 66.3%.

For `O=C(CN1CCN(c2cc3c(cc2F)c(=O)c(C(=O)O)cn3C2CC2)CC1)Nc1ccc(C(=O)/C=C/c2ccccc2)cc1`, the growth was 13.6%. The value for `COc1cc(/C=C/C(=O)c2ccc(NC(=O)CN3CCN(c4cc5c(cc4F)c(=O)c(C(=O)O)cn5C4CC4)CC3)cc2)cc(OC)c1OC` was -42.9% (active); that for `NC(=O)c1c(NC(=O)c2ccc(OCC3CCCO3)cc2)sc2c1CCCC2` (stereo not drawn) was 78.2%; that for `COc1ccc(/C=C/C(=O)OCC(=O)NNC(=O)c2ccccc2)cc1OC` was 97.8%. As to `Cc1sc(N=Nc2ccc(N(C)C)cc2)[n+]([O-])c1C`, the growth was 99%. For `O=C(/C=C/c1ccccc1)n1c(-c2ccc(Cl)cc2)nc2ccccc21`, the growth was -70.6% (active). Then `COC(=O)[C@H]1[C@H](OC)[C@@H](OC(=O)/C=C/c2ccncc2)CC2CN3CCc4c([nH]c5cc(OC)ccc45)[C@@H]3C[C@@H]21` (stereo partly drawn), with 89.6%; and `O=C1Nc2ccc(Br)cc2C1=N/C=c1\[nH]c(=O)/c(=C/c2ccc(Cl)cc2)s1`, with 99.1%; and `Nc1c(C(=O)Nc2cccc(C(F)(F)F)c2)sc2nc3c(cc12)CCCCC3`, with 0.77% (active). The value for `COc1cc(/C=C2\C=C(c3ccc(F)cc3)N(Cc3ccccc3)C2=O)cc(OC)c1OC` was 36.1%; that for `Clc1nc(Cl)c2ncn(C/C=C/Cn3cnc4c(Cl)nc(Cl)nc43)c2n1` was 68.7%; that for `NC(C(=O)O)C(O)c1ccc(OCc2ccccc2)c(OCc2ccccc2)c1` (stereo not drawn) was 103%.

Consider `Nc1c(C(=O)Nc2ccccc2)sc2nc3c(cc12)CCC3`, for which the growth is 68.7%. Take `COc1ccc(/C=C/c2cc(N3CCOCC3)c3cc(F)c(F)cc3n2)cc1OC`: the growth is 26.2%. The value for `O=[N+]([O-])c1cccc(-c2cc(-c3cc(Br)ccc3O)[nH]n2)c1` was 6.28% (active).

Consider `COC1=CC(c2ccc[nH]2)=N/C1=C\c1[nH]c(C)c(C(=O)CCC(=O)Oc2ccc3c(c2)CCC2C3CC[C@]3(C)[C@@H](O)CC[C@@H]23)c1C` (stereo partly drawn), for which the growth was -84.2% (active). The value for `COc1ccc(C2=NN(c3ccc(S(N)(=O)=O)cc3)C(c3cn(-c4ccccc4)nc3-c3ccc(Cl)cc3)C2)cc1` (stereo not drawn) was 99.9%; that for `COc1cc(CCn2nnc3c(NCCCCO)ncnc32)cc(OC)c1` was 99.1%; that for `Clc1ccc(-c2nc(-c3ccco3)cn3ccnc23)cc1` was 58%.

Regarding `O=C(c1ccncc1)N1N=C(c2ccc(Cl)cc2)CC1c1c[nH]c2ccccc12` (stereo not drawn), the growth was 93.3%. As for `COc1ccc(-c2cn[nH]c2-c2cc(OC)c3c(c2)OCCO3)cc1`, the growth is 25.4%. Take `O=S(=O)(c1ccccc1)n1ccc(-c2ccc3c(c2)CCO3)n1`: the growth was 70.2%.

Regarding `COC1=CC(c2ccc[nH]2)=N/C1=C\c1[nH]c(C)c(C(=O)CCCCC(=O)NCc2ccccc2)c1C`, the growth was 43.9%. Regarding `Nc1c(C(=O)Nc2cccc([N+](=O)[O-])c2)sc2nc3c(cc12)C(O)CCC3` (stereo not drawn), the growth was 35.1%.

For the compound `COc1cccc(NC(=O)c2sc3nc4c(cc3c2N)CCCC4)c1`, the growth was 26.3%. The value for `O=C(Nc1cccc(C(F)(F)F)c1)Nc1ccc(OCc2nnc(-c3ccccc3)o2)c(F)c1` was 56.2%; that for `CC(=O)Nc1nc(C(=O)N2N=C(C)/C(=C/c3ccc(Cl)cc3)C2=O)cs1` was 104%.

Turning to `COc1cc(C(=O)OCCCCCCCCCCC[P+](c2ccccc2)(c2ccccc2)c2ccccc2)ccc1O`, the growth was -98.1% (active).

`O=C(NCCCN1CCN(CCCNC(=O)C2CCCCC2)CC1)C1CCCCC1`: the growth was 105%. Then `COc1cc2c(cc1OC)C1(C)N(CC2)C(=O)OC1(C)C` (stereo not drawn), with 99.6%; and `CCCCCc1c(C)[nH]c(/C=c2\[nH]/c(=C3/C=c4ccccc4=N3)cc2OC)c1C`, with -98.7% (active); and `COc1cc(-c2n[nH]nc2-c2ccc3c(c2)OCCO3)cc(OC)c1OC`, with -39.5% (active).
